# This is part of a sample that, as a whole, favours compounds with a hit. Of some 79,000 tested, about 15% had one in any assay. Unmarked numbers belong to inactive results. Calls of active or inactive are those of the source. No stated cut-off is given here; in the data, active means growth inhibition above about 70%; inactive means the rest.
# Tests used:
# [1] = NCI Yeast Anticancer Drug Screen. Data for the rad50 strain (AID 155);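 further: 0% = growth of vehicle-only cultures of the same strain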; settings: S. cerevisiae rad50 strain growth inhibition, active compounds read high
# In short: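 Compounds were tested on a yeast strain with an engineered DNA damage repair alteration; the reported value is growth inhibition normalised to vehicle treatment.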
# [2] = NCI Yeast Anticancer Drug Screen. Data for the mec2-1 strain (AID 157); settings: S. cerevisiae mec2-1 strain, active compounds read high
# In short: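 Cells of the genetically defined mec2-1 yeast strain are incubated with test compound. Inhibition of growth is calculated against vehicle-treated controls.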
# [3] = NCI Yeast Anticancer Drug Screen. Data for the sgs1 mgt1 strain (AID 161);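 further: 0% = growth of cultures given vehicle only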; settings: S. cerevisiae sgs1 mgt1 strain, active compounds read high
# In short: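 Inhibition of yeast growth, normalised to vehicle-treated controls, is reported for a strain bearing genetic alterations in DNA damage repair.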
# [4] = NCI Yeast Anticancer Drug Screen. Data for the cln2 rad14 strain (AID 165);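 further: 0% = growth equal to vehicle treated cultures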; settings: S. cerevisiae cln2 rad14 strain, active compounds read high
# In short: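 The screen exposed genetically defined yeast (cln2 rad14) to test compounds and scored growth inhibition relative to vehicle-treated controls.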
# [5] = NCI Yeast Anticancer Drug Screen. Data for the bub3 strain (AID 167); settings: S. cerevisiae bub3 mutant strain, active compounds read high
# In short: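 Growth of a checkpoint-deficient yeast mutant is measured after compound exposure. Values represent inhibition relative to vehicle.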
# [6] = NCI Yeast Anticancer Drug Screen. Data for the mlh1 rad18 strain (AID 175); settings: S. cerevisiae mlh1 rad18 strain growth inhibition, active compounds read high
# In short: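 Compound-treated yeast growth, normalised to vehicle controls. Strain bears defined DNA repair mutations.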
# [7] = at 5.0 µM (retest, dose inferred, filed as 0.5)
# [8] = at 50.0 µM (retest, dose inferred, filed as 5.0)
SMILES,"growth inhibition [1, 7]","growth inhibition [1, 8]",growth inhibition ([1]; at 50.0 µM),"growth inhibition [2, 7] [%]","growth inhibition [2, 8]",growth inhibition ([2]; at 50.0 µM),"growth inhibition [3, 7]","growth inhibition [3, 8]",growth inhibition ([3]; at 50.0 µM),"growth inhibition [4, 7] [%]","growth inhibition [4, 8]",growth inhibition ([4]; at 50.0 µM),"growth inhibition [5, 7] [%]","growth inhibition [5, 8]",growth inhibition ([5]; at 50.0 µM),"growth inhibition [6, 7]","growth inhibition [6, 8]",growth inhibition ([6]; at 50.0 µM)
COc1ccc(C2=C(Cl)C(=O)N(c3ccccc3C)C(=O)C2(Cl)Cl)cc1,66%,95% (active),94.3% (active),17,97% (active),97.8% (active),83% (active),97% (active),97.9% (active),24,94% (active),85.4% (active),44,95% (active),94.1% (active),70% (active),93% (active),97.7% (active)
CCCCCCCCCCCCN(CCO)CCO,68%,95% (active),74.9% (active),36,96% (active),79.3% (active),63%,96% (active),89.5% (active),67,92% (active),73.8% (active),57,98% (active),60.6%,41%,91% (active),85.2% (active)
CCC1CN2CCc3cc(OC)c(OC)cc3C2CC1CC1c2cc(OC)c(OC)cc2CCN1C(=O)C(Cc1c[nH]c2ccccc12)NC(=O)OC(C)(C)C (configuration not stated),-4%,97% (active),96.8% (active),-6,98% (active),88.3% (active),-5%,49%,53%,-13,98% (active),93.5% (active),-5,98% (active),59.5%,-3%,98% (active),93.8% (active)
CCCCN(Cc1ccccc1)CC(O)c1cc2c(c3ccccc13)CCCC2 (configuration not stated),-2%,85% (active),95.9% (active),9,89% (active),80% (active),0%,95% (active),93.2% (active),-7,59%,92.2% (active),-7,84% (active),76.1% (active),18%,92% (active),92.8% (active)
c1ccc2c(c1)OCC(CN1CCN(CC3COc4ccccc4O3)CC1)O2 (configuration not stated),41%,57%,76.7% (active),36,51%,67%,47%,55%,77.7% (active),52,58%,84% (active),47,60%,67.9%,47%,60%,81.2% (active)
O=C(/C=C/C(=N\Nc1ccccc1)c1ccccc1)c1ccccc1,21%,90% (active),37.9%,23,99% (active),13.9%,27%,96% (active),26.4%,46,98% (active),30.9%,67,99% (active),21.5%,47%,95% (active),72% (active)
COc1ccc(C2c3cc4c(cc3OC(O)C2C)OCO4)cc1 (configuration not stated),-3%,69%,96.8% (active),-6,49%,93.5% (active),-2%,78% (active),98.3% (active),-2,42%,95.3% (active),-2,67%,97% (active),-1%,74% (active),97.5% (active)
Cc1cccc(C)c1N=Nc1c(C)nc(N)nc1-c1ccccc1,0%,88% (active),96.8% (active),12,95% (active),96.4% (active),5%,96% (active),95.5% (active),-4,90% (active),94.3% (active),-7,93% (active),96.3% (active),-4%,91% (active),95.3% (active)
COc1ccc(C(=O)CC(=O)c2ccccc2)cc1,1%,99% (active),-6.2%,-1,99% (active),17.8%,2%,99% (active),20.4%,-15,99% (active),-17.3%,24,99% (active),80% (active),0%,99% (active),14.1%
CC(C)OC1=C(Cl)C(=O)c2c(cccc2[N+](=O)[O-])C1=O,32%,99% (active),26.8%,38,100% (active),99.1% (active),48%,99% (active),99.4% (active),19,100% (active),88.5% (active),38,94% (active),98.5% (active),41%,100% (active),71% (active)
O=C(N/C(=C\c1ccc(Cl)cc1)c1nc2ccccc2s1)c1ccccc1,34%,95% (active),98.3% (active),32,97% (active),98.1% (active),54%,97% (active),98.8% (active),15,96% (active),98% (active),30,97% (active),96.7% (active),28%,95% (active),97.8% (active)
CCOC(=O)c1c(C)c2c(n1C)CCc1sc(N)nc1-2,14%,66%,96% (active),7,58%,96.8% (active),5%,65%,98.3% (active),-1,26%,43.3%,2,80% (active),96.7% (active),-1%,58%,90.2% (active)
CCCC(=O)Oc1c(Br)cc(Br)cc1Br,-1%,17%,21.6%,-4,7%,21.3%,-4%,7%,19.1%,-6,-19%,44.9%,1,19%,45.5%,-1%,12%,20.6%
CN(C)C(=S)/N=c1\ssc(=S)n1Cc1ccco1,22%,-7%,1.55%,0,-8%,-3.4%,-15%,-9%,-15.8%,-7,-11%,0.45%,2,-5%,47.3%,-2%,-9%,-4.25%
O=C(O)c1ccc2c(Br)ccc3c2c1CC3,13%,8%,77.3% (active),-13,25%,56.1%,-6%,16%,73.5% (active),-8,-1%,18.1%,-2,20%,8.05%,34%,35%,68.6%
CCC/C(C)=N/NC(=S)SC,70% (active),95% (active),96.8% (active),38,95% (active),90.5% (active),27%,96% (active),94.2% (active),6,84% (active),77.5% (active),65,94% (active),96.7% (active),72% (active),95% (active),96.3% (active)
Oc1cccnc1CN1CCCCC1,-5%,19%,-11.7%,6,22%,-3.1%,7%,8%,-28.5%,14,14%,85.7% (active),-21,7%,-10.8%,19%,46%,-21.1%
CCC1CCC2=C(C1)C(=O)c1ccccc1C2=O (configuration not stated),6%,91% (active),3.4%,7,92% (active),49.5%,11%,96% (active),45%,11,71% (active),49.3%,9,94% (active),95.9% (active),6%,97% (active),51.5%
N#CC1(C#N)C(C#N)(C#N)C12CCCC2,5%,50%,38.9%,4,54%,21.4%,4%,66%,74% (active),1,30%,16.9%,4,81% (active),12.4%,5%,91% (active),67.3%
